# Results published in the OligoGym collection.
# Target: STARD3
# Assay: pooled miR-30 sensor sort-seq; sequence = guide strand
# Conditions: shRNA
# Note: reference of the scale not given here.
row,Sequence,sensor-assay potency score (higher = more potent)
1,TGTCTTGTTCCACAGCACCATC,-1.77
2,TTCCACAGCACCATCCTCTCGG,0.506
3,TTCCACTCGCTGCAGGATCTGG,-1.17
4,TTTTCTTCCCAGCAACTTCTTC,-1.04

# Target: STAT5B
# Assay: as above
# Conditions: shRNA
row,Sequence,sensor-assay potency score (higher = more potent)
1,TTTAGCAGTAGCAGACTCGCAG,0.175
2,TAACTCATTCTCTGTGTCCTGC,0.72
3,TTGACTTGAAAAACCAGCTCAT,0.235
4,TATACTTCATCTTTTGGCCGAT,-0.0426
5,TTGGCTTCTCGGACCAACCTCT,-0.339
6,TTCTGAGTCACTGAATCTCAGG,-1.25
7,TTAGCAGTAGCAGACTCGCAGG,-0.797
8,TTCTCAATGATGAACGTGCTGG,-0.64
9,TTTAACACTTCCATCACACCGT,0.122
10,TTGTTCAAGATCTCGCCACTGT,0.132
11,TAACACTTCCATCACACCGTCA,-0.288
12,TTAACACTTCCATCACACCGTC,-0.414

# Target: STK11
# Assay: as above
# Conditions: shRNA
row,Sequence,sensor-assay potency score (higher = more potent)
1,TCGCAACTTCTTCTTCTTGAGG,-1.45
2,TTCGCAACTTCTTCTTCTTGAG,-0.46
3,TTCGTTGTATAACACATCCACC,-1.02
4,TTTCTGCTTCTCTTCGTTGTAT,0.0401
5,TATAACACATCCACCAGCTGGA,0.528
6,TCTTCTTGAGGATCTTGACGGC,-0.46
7,TACATTTTCTGCTTCTCTTCGT,0.646
8,TTCTTCTTGAGGATCTTGACGG,-0.484
9,TCAGCTGACAGAAGTACCCGTG,0.17
10,TTTTTGTGCCGTAACCTCCTCA,0.218
11,ATCAGCTGACAGAAGTACCCGT,-0.0103
12,TAACACATCCACCAGCTGGATG,-1.1

# Target: STK24
# Assay: as above
# Conditions: shRNA
row,Sequence,sensor-assay potency score (higher = more potent)
1,TTCTAATAGATCTAGTGCGGAG,-0.878
2,TAATTGTAGATAAACACTGAGA,-0.826
3,TAATATAGTAGCGATCTGGGTT,0.44
4,TGGACTGTCACACTGACTCAGC,-1.39
5,TATACAAATCTGTACACCCATC,-1.31
6,TCTCGGATTGTGAAGATCCAGT,-1.01
7,TTTCTCTTAATATAGTAGCGAT,-0.861
8,TTTCATCTTATTTCTGTCCAAG,-0.728
9,TACATATGGACTGTCACACTGA,0.632
10,TTTCCTTCCAACGTCGGTGGGT,0.554
11,TTGTGCTTCAATAACTCCTTAG,-0.488
